Test results as given in the supplement of paper PMC10849652.
The full data set covers some 8,800 targets. This sample favours those with a hit. About 0.5% of all pairs of compound and target were hits.

Compound: CCCS(=O)(=O)Nc1ccc(F)c(C(=O)c2c[nH]c3ncc(Cl)cc23)c1F
Assay: log2 fold change, soluble protein after heating vs DMSO (PISA); higher = thermal stabilisation; K562 lysate, 10 uM; active = over 0.2 and 3.5 SD of the protein, either way, in both replicates (recomputed)
Outline: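 Thermal stability, expressed as log-two fold change relative to solvent controls, is given from duplicates. Crude K562 extract in PBS pH 7.4 with 1 mM MgCl2, at 1 mg/mL protein, was treated with 10 μM compound for 30 min and heated in aliquots for 3 min across 48°C-58°C. After pooling, adjustment to 0.5% NP-40 at 4°C and centrifugation at 21,000xg for 90 min, supernatant protein was measured by TMTpro 16plex LC-MS/MS with channel sums equalised.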

Chain of UniProt Q13416 (Q13416 whole entry, looked up): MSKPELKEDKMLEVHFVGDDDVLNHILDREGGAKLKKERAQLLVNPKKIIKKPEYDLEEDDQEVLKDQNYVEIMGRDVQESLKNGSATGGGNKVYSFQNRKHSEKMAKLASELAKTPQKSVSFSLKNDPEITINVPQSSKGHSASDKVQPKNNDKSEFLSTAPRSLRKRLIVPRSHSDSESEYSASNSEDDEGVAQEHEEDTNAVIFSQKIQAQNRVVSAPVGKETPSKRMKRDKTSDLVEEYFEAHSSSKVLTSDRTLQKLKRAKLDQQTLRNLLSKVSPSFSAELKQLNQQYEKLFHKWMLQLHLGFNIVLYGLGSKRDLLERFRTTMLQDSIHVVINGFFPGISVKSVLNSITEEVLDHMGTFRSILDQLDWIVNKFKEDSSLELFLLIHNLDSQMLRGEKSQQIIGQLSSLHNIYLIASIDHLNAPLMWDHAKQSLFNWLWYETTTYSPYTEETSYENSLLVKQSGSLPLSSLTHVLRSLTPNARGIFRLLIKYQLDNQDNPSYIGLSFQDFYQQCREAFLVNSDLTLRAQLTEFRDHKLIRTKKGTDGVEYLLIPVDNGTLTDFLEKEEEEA
Chain of UniProt Q9Y5N5 (Q9Y5N5 whole entry, looked up, one chain of several): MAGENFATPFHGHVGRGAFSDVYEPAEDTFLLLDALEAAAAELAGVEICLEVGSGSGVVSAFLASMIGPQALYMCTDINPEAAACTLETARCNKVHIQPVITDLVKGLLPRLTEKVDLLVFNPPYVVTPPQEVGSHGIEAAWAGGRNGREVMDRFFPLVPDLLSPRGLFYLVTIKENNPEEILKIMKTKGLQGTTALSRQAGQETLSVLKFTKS
Chain of UniProt Q9BXS6 (Q9BXS6 whole entry, looked up): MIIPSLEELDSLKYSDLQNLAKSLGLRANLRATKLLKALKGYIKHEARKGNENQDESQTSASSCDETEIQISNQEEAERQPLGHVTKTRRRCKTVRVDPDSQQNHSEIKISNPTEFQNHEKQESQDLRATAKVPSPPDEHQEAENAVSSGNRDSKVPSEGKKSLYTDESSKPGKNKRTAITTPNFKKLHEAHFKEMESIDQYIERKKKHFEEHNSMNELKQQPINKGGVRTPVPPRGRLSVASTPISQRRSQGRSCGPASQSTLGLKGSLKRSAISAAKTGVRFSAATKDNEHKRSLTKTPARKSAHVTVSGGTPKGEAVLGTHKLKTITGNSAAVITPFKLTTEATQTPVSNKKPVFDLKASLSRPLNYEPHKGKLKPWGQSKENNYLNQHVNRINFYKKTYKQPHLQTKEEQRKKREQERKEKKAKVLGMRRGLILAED
Chain of UniProt O00221 (O00221 whole entry, looked up): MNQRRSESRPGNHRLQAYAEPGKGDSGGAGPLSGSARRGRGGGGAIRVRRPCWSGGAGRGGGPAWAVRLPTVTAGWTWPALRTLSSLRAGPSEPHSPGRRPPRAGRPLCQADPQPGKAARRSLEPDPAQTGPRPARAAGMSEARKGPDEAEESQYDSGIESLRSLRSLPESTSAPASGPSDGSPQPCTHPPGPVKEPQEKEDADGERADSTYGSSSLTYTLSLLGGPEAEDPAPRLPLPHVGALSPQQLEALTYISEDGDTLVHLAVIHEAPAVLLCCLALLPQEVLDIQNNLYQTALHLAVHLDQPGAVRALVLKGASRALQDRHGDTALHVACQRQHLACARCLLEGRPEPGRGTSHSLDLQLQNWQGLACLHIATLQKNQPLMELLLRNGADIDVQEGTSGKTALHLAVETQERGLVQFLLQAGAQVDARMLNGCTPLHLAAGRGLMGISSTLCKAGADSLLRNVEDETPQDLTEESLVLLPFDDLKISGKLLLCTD
Chain of UniProt P21359 (P21359 whole entry, looked up): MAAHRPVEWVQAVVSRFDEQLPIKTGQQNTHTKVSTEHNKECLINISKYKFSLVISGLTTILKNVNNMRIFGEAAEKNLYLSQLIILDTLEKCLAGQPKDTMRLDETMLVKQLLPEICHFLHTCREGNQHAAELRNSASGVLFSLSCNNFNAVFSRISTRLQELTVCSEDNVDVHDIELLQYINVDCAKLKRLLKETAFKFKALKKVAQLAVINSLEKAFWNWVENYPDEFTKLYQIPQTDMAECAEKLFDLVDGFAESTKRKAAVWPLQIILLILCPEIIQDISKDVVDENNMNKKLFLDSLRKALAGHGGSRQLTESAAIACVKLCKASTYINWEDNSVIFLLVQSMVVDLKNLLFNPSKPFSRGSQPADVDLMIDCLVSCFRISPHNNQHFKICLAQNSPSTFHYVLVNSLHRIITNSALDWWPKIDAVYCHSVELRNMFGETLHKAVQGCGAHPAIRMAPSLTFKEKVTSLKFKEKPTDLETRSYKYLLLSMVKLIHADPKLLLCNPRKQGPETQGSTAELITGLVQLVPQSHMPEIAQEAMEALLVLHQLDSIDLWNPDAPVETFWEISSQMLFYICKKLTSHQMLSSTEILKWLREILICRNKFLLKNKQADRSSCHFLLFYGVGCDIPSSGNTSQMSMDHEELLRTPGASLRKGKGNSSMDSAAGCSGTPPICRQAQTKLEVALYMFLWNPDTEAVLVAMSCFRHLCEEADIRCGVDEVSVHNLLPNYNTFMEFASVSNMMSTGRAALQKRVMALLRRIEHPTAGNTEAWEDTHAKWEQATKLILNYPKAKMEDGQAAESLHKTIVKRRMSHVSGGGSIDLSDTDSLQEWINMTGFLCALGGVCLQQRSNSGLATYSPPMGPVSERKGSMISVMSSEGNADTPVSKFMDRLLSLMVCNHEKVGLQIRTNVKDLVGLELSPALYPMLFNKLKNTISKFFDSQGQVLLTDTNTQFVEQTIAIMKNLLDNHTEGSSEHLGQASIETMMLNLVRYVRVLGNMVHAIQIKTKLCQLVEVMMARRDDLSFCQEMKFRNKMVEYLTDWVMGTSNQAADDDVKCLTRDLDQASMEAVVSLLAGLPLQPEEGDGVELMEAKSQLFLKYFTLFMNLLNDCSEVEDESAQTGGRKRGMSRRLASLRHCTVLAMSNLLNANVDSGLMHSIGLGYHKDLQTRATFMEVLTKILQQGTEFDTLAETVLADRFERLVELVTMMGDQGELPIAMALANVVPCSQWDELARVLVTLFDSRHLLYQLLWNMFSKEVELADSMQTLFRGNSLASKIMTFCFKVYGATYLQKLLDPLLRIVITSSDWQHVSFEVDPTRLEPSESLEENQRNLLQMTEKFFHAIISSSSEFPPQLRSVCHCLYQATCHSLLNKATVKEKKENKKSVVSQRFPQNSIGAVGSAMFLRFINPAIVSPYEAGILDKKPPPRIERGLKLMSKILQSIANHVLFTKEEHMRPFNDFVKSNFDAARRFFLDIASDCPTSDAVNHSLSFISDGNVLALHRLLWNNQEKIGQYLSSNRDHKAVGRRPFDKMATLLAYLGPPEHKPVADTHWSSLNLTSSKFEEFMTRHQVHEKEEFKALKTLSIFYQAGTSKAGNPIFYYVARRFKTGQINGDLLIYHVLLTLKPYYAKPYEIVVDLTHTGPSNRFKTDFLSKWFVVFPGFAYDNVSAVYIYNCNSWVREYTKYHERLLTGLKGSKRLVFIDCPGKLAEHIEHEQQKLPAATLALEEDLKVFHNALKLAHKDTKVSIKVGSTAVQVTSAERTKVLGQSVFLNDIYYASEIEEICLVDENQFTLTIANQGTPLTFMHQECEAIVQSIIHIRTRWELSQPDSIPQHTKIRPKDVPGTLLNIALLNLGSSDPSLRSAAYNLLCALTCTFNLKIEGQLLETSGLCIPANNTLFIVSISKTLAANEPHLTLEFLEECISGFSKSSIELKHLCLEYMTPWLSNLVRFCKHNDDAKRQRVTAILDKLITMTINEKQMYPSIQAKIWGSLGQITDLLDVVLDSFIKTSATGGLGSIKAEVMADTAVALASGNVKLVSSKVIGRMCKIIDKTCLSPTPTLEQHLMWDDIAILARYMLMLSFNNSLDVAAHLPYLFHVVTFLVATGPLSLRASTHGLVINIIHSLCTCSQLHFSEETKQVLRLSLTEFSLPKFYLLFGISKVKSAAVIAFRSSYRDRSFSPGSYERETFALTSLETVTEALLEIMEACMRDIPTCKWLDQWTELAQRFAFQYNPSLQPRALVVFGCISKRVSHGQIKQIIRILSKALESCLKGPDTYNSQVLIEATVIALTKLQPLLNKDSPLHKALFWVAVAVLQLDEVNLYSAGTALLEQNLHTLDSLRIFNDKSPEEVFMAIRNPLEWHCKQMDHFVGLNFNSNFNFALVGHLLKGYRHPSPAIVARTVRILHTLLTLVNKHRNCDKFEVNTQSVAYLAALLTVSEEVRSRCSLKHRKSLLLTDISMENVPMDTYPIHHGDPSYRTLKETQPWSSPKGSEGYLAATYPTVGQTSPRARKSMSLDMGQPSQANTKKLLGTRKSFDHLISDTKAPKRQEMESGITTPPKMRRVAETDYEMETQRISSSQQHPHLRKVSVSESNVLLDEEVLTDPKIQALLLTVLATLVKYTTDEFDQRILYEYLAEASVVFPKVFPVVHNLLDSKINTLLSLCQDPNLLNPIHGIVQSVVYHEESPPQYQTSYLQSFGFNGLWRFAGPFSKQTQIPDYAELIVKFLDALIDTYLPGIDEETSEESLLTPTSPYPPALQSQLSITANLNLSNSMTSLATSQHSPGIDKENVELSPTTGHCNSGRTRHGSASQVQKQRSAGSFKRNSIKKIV
Chain of UniProt Q9ULX3 (Q9ULX3 whole entry, looked up): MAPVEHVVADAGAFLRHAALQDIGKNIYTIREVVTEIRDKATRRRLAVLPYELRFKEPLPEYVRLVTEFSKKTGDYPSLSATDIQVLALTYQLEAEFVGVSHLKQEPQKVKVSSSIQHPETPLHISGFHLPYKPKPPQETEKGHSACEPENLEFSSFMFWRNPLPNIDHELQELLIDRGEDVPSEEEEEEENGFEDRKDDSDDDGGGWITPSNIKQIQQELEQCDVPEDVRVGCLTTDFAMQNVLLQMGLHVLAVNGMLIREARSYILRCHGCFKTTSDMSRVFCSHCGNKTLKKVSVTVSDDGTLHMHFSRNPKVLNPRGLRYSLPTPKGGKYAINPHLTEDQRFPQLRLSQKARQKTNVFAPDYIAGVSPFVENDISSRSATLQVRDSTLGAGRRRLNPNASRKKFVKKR

log2 fold change, inactive:
ORC2 (UniProt Q13416) 0.007
NIPSNAP3A (UniProt Q9UFN0) 0.018
N6AMT1 (UniProt Q9Y5N5) -0.016
OTUD7B (UniProt Q6GQQ9) 0.011
MSH2 (UniProt P43246) 0.001
MRPL53 (UniProt Q96EL3) -0.01
NFKBIE (UniProt O00221) 0.051
NCAPH2 (UniProt Q6IBW4) 0.027
MRPS18A isoform 2 (UniProt Q9NVS2) 0.03
NOB1 (UniProt Q9ULX3) 0.032
NCAPG2 (UniProt Q86XI2) 0.044
NUMB (UniProt P49757) 0.001
OARD1 (UniProt Q9Y530) 0.004
NF1 (UniProt P21359) 0.024
NTMT1 (UniProt Q9BV86) 0.026
MYD88 isoform 6 (UniProt Q99836) 0.01
NUSAP1 (UniProt Q9BXS6) 0.009
MVB12A (UniProt Q96EY5) 0.005
NAT1 (UniProt P18440) -0.003
MSH3 (UniProt P20585) 0.048
NCK1 (UniProt P16333) 0.003
NGLY1 (UniProt Q96IV0) 0.01
NOA1 (UniProt Q8NC60) -0.009
NUB1 (UniProt Q9Y5A7) 0.011
